# Experimental data as given in PubChem BioAssay AID1159580 (chemical genetic matrix, 2015).
# Screen size: about 5,500 compounds; about 2,000 (36%) were called active. Not shown: some 18% with an inconclusive outcome. No stated cut-off is given here; in the data, active means normalized growth mostly below about 0.91 (no sharp cut-off); inconclusive means no clear call, values can overlap the other calls; inactive means mostly above about 0.92. The list shows a part of the results.
# Assay: chemical genetic growth profiling, strain panel (AID 1159580);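 further: tested at 20 µM; growth read once vehicle control cultures reached saturation at 30 °C; 1 = growth at the plate median or of vehicle wells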
# Conditions: growth OD
compound,measurement,setting,value
CCCCOC(=O)c1ccc(N)cc1,normalized growth,"S. cerevisiae deletion strains, locus YJR075W, strain HOC1, stronger effect = lower value",0.888 (inactive)
same,normalized growth,"S. cerevisiae deletion strains, locus YKL009W, strain mrt4, stronger effect = lower value",0.946 (inactive)
same,normalized growth,"S. cerevisiae deletion strains, locus YKL068W, stronger effect = lower value",0.962 (inactive)
same,normalized growth,"S. cerevisiae deletion strains, locus YKL085W, strain MDH1 (second series), stronger effect = lower value",0.961 (inactive)
same,normalized growth,"S. cerevisiae deletion strains, locus YKL085W, strain MDH1, stronger effect = lower value",0.961 (inactive)
same,normalized growth,"S. cerevisiae deletion strains, locus YKL160W, strain elf1, stronger effect = lower value",0.875 (active)
same,normalized growth,"S. cerevisiae deletion strains, locus YKL190W, strain CNB1, stronger effect = lower value",0.975 (inactive)
same,normalized growth,"S. cerevisiae deletion strains, locus YKR001C, strain vps1, stronger effect = lower value",0.693 (active)
same,normalized growth,"S. cerevisiae deletion strains, locus YKR026C, strain gcn3, stronger effect = lower value",0.91 (active)
same,normalized growth,"S. cerevisiae deletion strains, locus YKR091W, strain srl3, stronger effect = lower value",0.907 (active)
same,normalized growth,"S. cerevisiae deletion strains, locus YLL001W, strain dnm1, stronger effect = lower value",0.825 (active)
same,normalized growth,"S. cerevisiae deletion strains, locus YLL026W, stronger effect = lower value",0.888 (active)
same,normalized growth,"S. cerevisiae deletion strains, locus YLL041C, strain sdh2, stronger effect = lower value",0.899 (active)
same,normalized growth,"S. cerevisiae deletion strains, locus YLR027C, strain aat2, stronger effect = lower value",0.878 (active)
same,normalized growth,"S. cerevisiae deletion strains, locus YLR039C, strain RIC1, stronger effect = lower value",0.783 (inactive)
same,normalized growth,"S. cerevisiae deletion strains, locus YLR058C, strain SHM2, stronger effect = lower value",0.979 (inactive)
same,normalized growth,"S. cerevisiae deletion strains, locus YLR102C, strain apc9, stronger effect = lower value",0.955 (inactive)
same,normalized growth,"S. cerevisiae deletion strains, locus YLR113W, strain HOG1, stronger effect = lower value",0.954 (inactive)
same,normalized growth,"S. cerevisiae deletion strains, locus YLR221C, strain rsa3, stronger effect = lower value",0.841 (active)
same,normalized growth,"S. cerevisiae deletion strains, locus YLR258W, strain gsy2, stronger effect = lower value",0.873 (active)
same,normalized growth,"S. cerevisiae deletion strains, locus YLR262C, strain YPT6 (second series), stronger effect = lower value",0.433 (active)
same,normalized growth,"S. cerevisiae deletion strains, locus YLR262C, strain YPT6, stronger effect = lower value",0.775 (inactive)
same,normalized growth,"S. cerevisiae deletion strains, locus YLR268W, strain sec22, stronger effect = lower value",0.86 (active)
same,normalized growth,"S. cerevisiae deletion strains, locus YLR320W, strain mms22, stronger effect = lower value",0.635 (active)
same,normalized growth,"S. cerevisiae deletion strains, locus YLR330W, strain CHS5, stronger effect = lower value",0.947 (inactive)
same,normalized growth,"S. cerevisiae deletion strains, locus YLR342W, strain FKS1 (second series), stronger effect = lower value",0.661 (active)
same,normalized growth,"S. cerevisiae deletion strains, locus YLR342W, strain FKS1, stronger effect = lower value",0.605 (active)
same,normalized growth,"S. cerevisiae deletion strains, locus YLR357W, strain rsc2, stronger effect = lower value",0.942 (inactive)
same,normalized growth,"S. cerevisiae deletion strains, locus YLR370C, strain arc18, stronger effect = lower value",0.844 (active)
same,normalized growth,"S. cerevisiae deletion strains, locus YLR371W, strain rom2, stronger effect = lower value",0.886 (active)
same,normalized growth,"S. cerevisiae deletion strains, locus YLR384C, strain iki3, stronger effect = lower value",0.946 (inactive)
same,normalized growth,"S. cerevisiae deletion strains, locus YLR418C, strain cdc73, stronger effect = lower value",0.765 (active)
same,normalized growth,"S. cerevisiae deletion strains, locus YML016C, strain PPZ1, stronger effect = lower value",0.981 (inactive)
same,normalized growth,"S. cerevisiae deletion strains, locus YML032C, strain rad52, stronger effect = lower value",0.905 (active)
same,normalized growth,"S. cerevisiae deletion strains, locus YML120C, strain ndi1, stronger effect = lower value",0.897 (active)
same,normalized growth,"S. cerevisiae deletion strains, locus YML124C, strain tub3, stronger effect = lower value",0.939 (inactive)
same,normalized growth,"S. cerevisiae deletion strains, locus YMR058W, strain fet3, stronger effect = lower value",0.881 (active)
same,normalized growth,"S. cerevisiae deletion strains, locus YMR078C, strain ctf18, stronger effect = lower value",0.933 (inactive)
same,normalized growth,"S. cerevisiae deletion strains, locus YMR125W, strain sto1, stronger effect = lower value",0.871 (active)
same,normalized growth,"S. cerevisiae deletion strains, locus YMR129W, stronger effect = lower value",0.922 (active)
same,normalized growth,"S. cerevisiae deletion strains, locus YMR205C, strain PFK2, stronger effect = lower value",0.793 (active)
same,normalized growth,"S. cerevisiae deletion strains, locus YMR223W, strain ubp8, stronger effect = lower value",0.902 (active)
same,normalized growth,"S. cerevisiae deletion strains, locus YMR231W, strain pep5, stronger effect = lower value",0.931 (inactive)
same,normalized growth,"S. cerevisiae deletion strains, locus YMR263W, strain SAP30, stronger effect = lower value",0.93 (inactive)
same,normalized growth,"S. cerevisiae deletion strains, locus YMR307W, strain GAS1, stronger effect = lower value",0.319 (active)
same,normalized growth,"S. cerevisiae deletion strains, locus YNL067W, strain RPL9B, stronger effect = lower value",0.907 (inactive)
same,normalized growth,"S. cerevisiae deletion strains, locus YNL071W, strain lat1, stronger effect = lower value",0.653 (active)
same,normalized growth,"S. cerevisiae deletion strains, locus YNL128W, strain TEP1, stronger effect = lower value",0.989 (inactive)
same,normalized growth,"S. cerevisiae deletion strains, locus YNL153C, strain GIM3, stronger effect = lower value",0.939 (inactive)
same,normalized growth,"S. cerevisiae deletion strains, locus YNL183C, strain NPR1, stronger effect = lower value",0.934 (inactive)
same,normalized growth,"S. cerevisiae deletion strains, locus YNL209W, strain ssb2, stronger effect = lower value",0.927 (active)
same,normalized growth,"S. cerevisiae deletion strains, locus YNL233W, strain BNI4, stronger effect = lower value",0.86 (active)
same,normalized growth,"S. cerevisiae deletion strains, locus YNL248C, strain rpa49, stronger effect = lower value",0.904 (inactive)
same,normalized growth,"S. cerevisiae deletion strains, locus YNL250W, strain rad50, stronger effect = lower value",0.934 (inactive)
same,normalized growth,"S. cerevisiae deletion strains, locus YNL271C, strain bni1, stronger effect = lower value",0.938 (inactive)
same,normalized growth,"S. cerevisiae deletion strains, locus YNL298W, strain CLA4, stronger effect = lower value",0.939 (inactive)
same,normalized growth,"S. cerevisiae deletion strains, locus YNL307C, strain MCK1, stronger effect = lower value",0.868 (active)
same,normalized growth,"S. cerevisiae deletion strains, locus YNL322C, strain KRE1 (second series), stronger effect = lower value",0.91 (inactive)
same,normalized growth,"S. cerevisiae deletion strains, locus YNL322C, strain KRE1, stronger effect = lower value",0.987 (inactive)
same,normalized growth,"S. cerevisiae deletion strains, locus YNR049C, strain mso1, stronger effect = lower value",0.905 (active)
same,normalized growth,"S. cerevisiae deletion strains, locus YNR052C, strain pop2, stronger effect = lower value",0.949 (inactive)
same,normalized growth,"S. cerevisiae deletion strains, locus YOL006C, strain TOP1, stronger effect = lower value",0.64 (inactive)
same,normalized growth,"S. cerevisiae deletion strains, locus YOL012C, strain htz1",0.742 (inactive)
same,normalized growth,"S. cerevisiae deletion strains, locus YOL147C, strain pex11, stronger effect = lower value",0.937 (inactive)
same,normalized growth,"S. cerevisiae deletion strains, locus YOR001W, strain rrp6, stronger effect = lower value",0.853 (active)
same,normalized growth,"S. cerevisiae deletion strains, locus YOR061W, strain CKA2, stronger effect = lower value",0.986 (inactive)
same,normalized growth,"S. cerevisiae deletion strains, locus YOR069W, strain VPS5, stronger effect = lower value",0.987 (inactive)
same,normalized growth,"S. cerevisiae deletion strains, locus YOR070C, strain gyp1, stronger effect = lower value",0.9 (active)
same,normalized growth,"S. cerevisiae deletion strains, locus YOR080W, strain dia2, stronger effect = lower value",0.95 (inactive)
same,normalized growth,"S. cerevisiae deletion strains, locus YOR083W, strain WHI5, stronger effect = lower value",0.862 (active)
same,normalized growth,"S. cerevisiae deletion strains, locus YOR106W, strain vam3, stronger effect = lower value",0.771 (active)
same,normalized growth,"S. cerevisiae deletion strains, locus YOR136W, strain idh2, stronger effect = lower value",0.956 (inactive)
same,normalized growth,"S. cerevisiae deletion strains, locus YOR144C, strain elg1, stronger effect = lower value",0.961 (inactive)
same,normalized growth,"S. cerevisiae deletion strains, locus YOR184W, strain ser1, stronger effect = lower value",0.817 (active)
same,normalized growth,"S. cerevisiae deletion strains, locus YOR231W, strain MKK1, stronger effect = lower value",0.987 (inactive)
same,normalized growth,"S. cerevisiae deletion strains, locus YOR265W, strain rbl2, stronger effect = lower value",0.902 (active)
same,normalized growth,"S. cerevisiae deletion strains, locus YOR270C, strain vph1, stronger effect = lower value",0.489 (active)
same,normalized growth,"S. cerevisiae deletion strains, locus YOR290C, strain snf2, stronger effect = lower value",0.867 (inactive)
same,normalized growth,"S. cerevisiae deletion strains, locus YOR316C, strain cot1, stronger effect = lower value",0.955 (inactive)
same,normalized growth,"S. cerevisiae deletion strains, locus YPL051W, strain arl3, stronger effect = lower value",0.725 (active)
same,normalized growth,"S. cerevisiae deletion strains, locus YPL055C, strain LGE1, stronger effect = lower value",0.889 (inactive)
same,normalized growth,"S. cerevisiae deletion strains, locus YPL078C, strain atp4, stronger effect = lower value",0.795 (active)
same,normalized growth,"S. cerevisiae deletion strains, locus YPL106C, strain sse1, stronger effect = lower value",0.792 (active)
same,normalized growth,"S. cerevisiae deletion strains, locus YPL240C, strain hsp82, stronger effect = lower value",0.914 (active)
same,normalized growth,"S. cerevisiae deletion strains, locus YPL241C, strain CIN2, stronger effect = lower value",0.98 (inactive)
same,normalized growth,"S. cerevisiae deletion strains, locus YPL256C, strain CLN2, stronger effect = lower value",0.967 (inactive)
same,normalized growth,"S. cerevisiae deletion strains, locus YPR119W, strain clb2, stronger effect = lower value",0.949 (inactive)
same,normalized growth,"S. cerevisiae deletion strains, locus YPR141C, strain kar3, stronger effect = lower value",0.933 (inactive)
same,normalized growth,"S. cerevisiae deletion strains, locus YPR163C, strain tif3, stronger effect = lower value",0.946 (inactive)
same,normalized growth,"S. cerevisiae deletion strains, locus YPR167C, strain met16, stronger effect = lower value",0.96 (inactive)
same,normalized growth,"S. cerevisiae deletion strains, strain wtn01, stronger effect = lower value",0.871 (active)
same,normalized growth,"S. cerevisiae strains, strain wild type, stronger effect = lower value",0.949 (inactive)
